Shown are actives, neighbours in structure and some others; about 6.4% of the full set was active somewhere.
Gal4-VP16 FLuc: VP16 counterscreen qHTS for inhibitors of ROR gamma transcriptional activity; Drosophila S2 Gal4-VP16 UAS-luciferase, luminescence, 20 h; Potency, µM (series often up to 53.6 µM), for inactives: top-dose activity, negative = inhibition, hits mostly inhibitors; 310,000 tested, 3.5% active; AID 2546, 2010;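 note: Gal4-VP16 expression switched on by copper sulfate through the metallothionein promoter; nearly all actives have a fitted effect of over 50% in size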
RORgamma inh: qHTS for inhibitors of ROR gamma transcriptional activity. Potency, µM (top dose mostly 53.6 µM), without a hit: at the highest dose activity change, negative = inhibition, actives largely listed as inhibitors. 310,000 tested, 5.4% active. Drosophila S2 Gal4-RORgamma UAS-luciferase reporter, 20 h. Nuclear receptor ROR-gamma (Mus musculus), P51450. AID 2551, 2010; note: nearly all actives have a fitted effect of over 60% in size
Target sequence (P51450 whole entry, looked up, the tested form may be a part): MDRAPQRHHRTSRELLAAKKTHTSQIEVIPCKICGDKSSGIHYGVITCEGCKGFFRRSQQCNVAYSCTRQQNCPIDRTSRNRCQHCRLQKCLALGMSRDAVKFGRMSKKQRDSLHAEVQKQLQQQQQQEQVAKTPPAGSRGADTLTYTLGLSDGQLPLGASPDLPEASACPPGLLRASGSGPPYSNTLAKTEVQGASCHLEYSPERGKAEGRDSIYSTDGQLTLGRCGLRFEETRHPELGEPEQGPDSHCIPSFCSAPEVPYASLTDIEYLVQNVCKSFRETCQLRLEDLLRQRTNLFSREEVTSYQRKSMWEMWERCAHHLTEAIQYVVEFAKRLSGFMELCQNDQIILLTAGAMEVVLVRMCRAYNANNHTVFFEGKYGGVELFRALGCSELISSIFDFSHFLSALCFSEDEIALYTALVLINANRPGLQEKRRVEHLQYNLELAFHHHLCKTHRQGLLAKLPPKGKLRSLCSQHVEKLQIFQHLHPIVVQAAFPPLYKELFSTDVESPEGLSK
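Drosophila S2 cells stably expressing Gal4-DBD/mouse RORγ fusion under metallothionein promoter plus UAS-luciferase; compound 1 h, then 700 uM CuSO4 induction for 20 h at ambient temperature; inhibition read as reduced luminescence.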
KinaseGlo FLuc: Counterscreen for Luciferase (Kinase-Glo TM) Inhibition | Kinase-Glo luciferase, ATP luminescence, 8 min | 200,000 tested, 0.28% active | AID 1379, 2008 | Luciferin 4-monooxygenase (Photuris pensylvanica), Q27757 | Potency, µM (highest dose often 38.3 µM), without a hit: at the top dose activity change, negative = inhibition, hits mostly inhibitors; note: nearly all actives have a fitted effect of over 60% in size
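Recombinant Kinase-Glo luciferase, 10 uM ATP (linear range), luciferin; imidazole pH 7.2 / KCl / MgCl2 / Tween / BSA buffer; 8 min RT; luminescence.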
* hit, by the source's call; ? = inconclusive; · = not tested or not shown; [ ] = dose if it differs, or a comment. Calls come from the whole dose curve; as a rule, active = well fitted curve in the direction sought with a large enough effect; inconclusive = small, poorly fitted or top-dose-only effect, or another doubt; inactive = no such curve, though single readings can be large; an effect the other way counts as inactive or inconclusive. % is set by controls: 0 for no effect and ±100 for the full control effect; potency is the fitted concentration of half-maximal effect.

SMILES | Gal4-VP16 FLuc | RORgamma inh | KinaseGlo FLuc
O=C(N/N=C/C1CC=CCC1)c1cc(Br)ccc1O (centres undefined) | ? | ? | 0%
COc1ccc(-c2oc3ncnc(NCCN4CCOCC4)c3c2-c2ccc(OC)cc2)cc1 | -2% | -14% | 0%
COc1ccc(C(=O)Nc2cccc(C(=O)O)c2)cc1S(=O)(=O)N1CCCC1 | -8% | 15% | ·
CCCC(=O)Nc1ccc(N2CCN(C(=O)c3cc4ccccc4o3)CC2)cc1 | 6% | 11% | ·
COC(=O)C/C=N/N=C1/NC(=O)/C(=C/C(=O)O)S1 | 16% | 14% | ·
CN(C(=O)c1cc2n(n1)C(C(F)(F)F)CC(c1ccco1)N2)c1ccccc1 (centres undefined) | 21% | 16% | -1%
Cc1ccc(/C=C/C(=O)c2ccccc2)cc1 | -22% | -9% | ?
O=C1CCCN1c1ccc(S(=O)(=O)NCCc2ccc(Cl)cc2)cc1 | -10% | -20% | 1%
CC(C)CC(CC(C)C)=NNC(=O)c1ccc2c(c1)OCO2 | 5% | 13µM* | 0%
COc1cc2cc(CN(Cc3cccnc3)C(=O)Nc3ccccc3F)c(=O)[nH]c2cc1OC | 9% | -1% | -3%
O=[N+]([O-])c1ccc2nc(-c3ccc(Cl)cc3)n(OCc3ccccc3)c2c1 | ? | 24% | -2%
Cc1nnn(-c2nonc2N)c1C(=O)N/N=C/c1cccc2ccccc12 | 13µM* | -116% | 3%
COc1cc(C(=O)N/N=C/c2sccc2C)cc(OC)c1OC | ? | 20µM* | 2%
O=C(O)C1CCCCC1C(=O)Nc1ccccc1F (centres undefined) | 0% | 12% | 2%
CCOC(=O)CC(=O)CSc1nc2sc(C)cc2c(=O)n1Cc1ccco1 | 22µM* | ? | 3%
COc1ccc(NC(=O)CCCCCn2nnc3ccccc3c2=O)cc1OC | -11% | 8% | ·
O=C(NC(=S)Nc1cccc2cnccc12)c1ccccc1 | ? | 10µM* | 1%
CC1=NN(c2nc3ccccc3[nH]2)C(=O)C1Cc1ccccc1 (centres undefined) | -13% | -29% | ·
COc1cc(NC(=S)Nc2cccnc2)cc(OC)c1OC | -12% | 10% | -1%
O=C(CCS(=O)(=O)c1ccccc1)Nc1ccccc1F | 4% | 26% | 1%
Oc1c(CN2CCN(c3ccccc3)CC2)cc(Br)c2cccnc12 | 0.89µM* | 0.56µM* | -2%[7.66 µM]
Cc1cccc(C)c1NC(=S)NC(=O)c1ccc(Br)o1 | ? | 3.2µM* | 5%
O=C(COc1ccccc1Cc1ccccc1)NCCCN1CCOCC1 | 1% | 11% | ·
Cc1csc(SCC(=O)Nc2sc3c(c2C#N)CCC3)n1 | 0% | -3% | -1%
O=C(Nc1ccc(Br)cc1)c1cccc(S(=O)(=O)Nc2ccc(Br)cc2)c1 | 7.9µM* | ? | ·
SMILES | Gal4-VP16 FLuc | RORgamma inh | KinaseGlo FLuc
CC(C)(C)OC(=O)N1CCCC1C(=O)NC1COC2CC(n3ccc(=O)[nH]c3=O)OC12 (centres undefined) | -3% | -3% | ·
Cc1ccccc1NC(=O)c1c2c(nc3ccccc13)CCC2 | 4% | -29% | 6%
Cc1ccc(/C=C/C(=O)c2ccc(O)cc2)cc1 | 7.1µM* | 2µM* | ·
CC(C)CNC(=S)NC(=O)c1ccc(Cl)cc1Cl | 5.6µM* | 7.1µM* | ·
O=C(Nc1ccc(F)cc1)C1CCCN(S(=O)(=O)c2ccc3[nH]c(=O)ccc3c2)C1 (centres undefined) | -1% | -7% | ·
O=C1OCCC1Sc1nc2ccccc2c(=O)n1Cc1ccc(F)cc1 (centres undefined) | 8.9µM* | 4µM* | 1%
CCc1ccc(NC(=O)CSc2nnc(C)c(=O)n2N)cc1 | 0% | 5% | ·
CC[C@H](C)[C@H](NC(=O)[C@H](CCC(=O)O)NC(=O)CNC(=O)[C@@H](NC(=O)[C@@H]1CCCN1C(=O)[C@@H](NC(=O)[C@@H]1CCCN1C(=O)[C@@H]1CCCN1C(=O)[C@H](CC(N)=O)NC(=O)[C@H](CC(N)=O)NC(=O)[C@@H](NC(=O)[C@H](CCSC)NC(=O)[C@H](Cc1c[nH]c2ccccc12)NC(=O)CNC(=O)[C@@H](NC(=O)[C@H](CCC(N)=O)NC(=O)[C@@H](N)CCC(=O)O)[C@@H](C)CC)[C@@H](C)O)[C@@H](C)CC)C(C)C)C(=O)O | -5% | -26% | ·
C#CCNc1cc(-c2ccccc2)nc2ncnn12 | -1% | 0% | 1%
Cc1ccccc1OCc1n(CC(=O)OC2CC(C)CCC2C(C)C)c2ccccc2[n+]1C (centres undefined) | 18µM* | ? | -1%
Cc1nn(-c2cccc(Cl)c2)c(Cl)c1/C=N/NC(=O)c1cccs1 | 13µM* | ? | ·
O=C(NCc1ccccn1)C(C(=O)c1cccc([N+](=O)[O-])c1)n1cc(Cl)ccc1=O (centres undefined) | 20% | -18% | -1%
CCc1nnc(NC(=O)c2ccc(COc3ccc(C)cc3)o2)s1 | 4% | -14% | 0%
N#C/C(=C(/O)COC(=O)CSc1ccc(Cl)cc1)c1nc2ccccc2[nH]1 | 11µM* | 10µM* | -1%
Cc1nc2cnc(Oc3cccc(Cl)c3)nc2n(C[C@H]2CCCO2)c1=O | -6% | ? | -1%
O=S(=O)(Nc1nc2ccccc2s1)c1cnc(Cl)c(Br)c1 | 1% | -1% | ·
CCCn1c(C)cc(C(=O)COC(=O)c2ccc[nH]c2=O)c1C | 6.3µM* | 4µM* | ?
O=C(Nc1ccccc1F)c1ccc(CSc2ccccc2)o1 | 6% | 31% | -1%
CCN(CC)C(=O)c1ccc2c(=O)n(Cc3cccc(Br)c3)c(=S)[nH]c2c1 | 13µM* | 7.1µM* | ·
CC(C)(C)C(=O)Nc1nnc(-c2ccccc2)c(-c2ccccc2)n1 | -6% | 15% | ·
Cc1ccc(CNS(=O)(=O)c2ccc(C)s2)cc1 | -18% | 25% | ·
Cc1ccc(S(=O)(=O)N2CC=C(C(=O)NC3CC3)CC2)cc1 | 6% | -5% | ·
O=C(/C=C\c1ccco1)NC(=S)Nc1ccccc1O | ? | 22µM* | ·
Cc1cc2c(c(=O)n1Cc1ccccc1)C1O[C@](c3ccsc3)(Cc3ccccc31)O2 | -1%[10 µM] | 13%[10 µM] | ·
CCOc1ccc(NC(=S)N(Cc2ccc(N(C)C)cc2)Cc2ccco2)cc1 | 32µM* | ? | -2%
SMILES | Gal4-VP16 FLuc | RORgamma inh | KinaseGlo FLuc
Nc1nonc1-n1nnc(C(=O)N/N=C/c2ccccc2)c1CSc1ccccc1 | -2% | -45% | ·
Cn1c(/C=C/c2cccc([N+](=O)[O-])c2)c([N+](=O)[O-])c(=O)n(C)c1=O | ? | 16µM* | ·
O=C(Nc1ccccn1)NC1CCCCC1 | 10% | 25% | -2%
CCN(CC)S(=O)(=O)c1ccc(C(=O)NCc2n[nH]c(=S)n2Cc2ccccc2)cc1 | -4% | -40% | -5%
COC(CNC(=O)CNC(=S)N(Cc1ccccc1)Cc1cccs1)OC | 0% | -4% | 2%
Cc1oc(-c2ccc3c(c2)OCCO3)cc1C(=O)NCC(=O)O | ? | 7.1µM* | -2%
O=C(Nn1cc(C(=O)Nc2ccccc2F)c2ccccc2c1=O)c1cnccn1 | ? | ? | 1%
CC(C)(C)C(=O)Nc1nnc(SCC(=O)Nc2nccs2)s1 | -10% | 25% | ·
N#CN(Cc1ccccc1)Cc1ccccc1 | -18% | 14% | ·
CCOc1ccc(C(=O)NCc2ccco2)cc1OC | -25% | ? | ·
COc1ccccc1C1CC(=O)Oc2ccc(C(C)(C)C)cc21 (centres undefined) | -4% | 36% | 4%[39.9 µM]
CNC(=O)/C(C#N)=C/c1ccc(-c2ccccc2[N+](=O)[O-])o1 | 16% | 16% | -1%
COc1cccc(/C=N/Nc2ccccc2C(=O)O)c1O | -25% | ? | ·
